This note sets out measurements from PubChem BioAssay AID1851 (National Center for Advancing Translational Sciences (NCATS), 2009).

Broadly, the AC50 is the concentration giving half of the maximal activity seen.

SMILES strings stand for the structures. Hit rate of the full screen: of about 16,000 compounds, about 5,800 (36%) were called active. Not shown: some 23% with an inconclusive outcome. Calls come from the whole dose curve; as a rule, active = well fitted curve in the direction sought with a large enough effect; inconclusive = small, poorly fitted or top-dose-only effect, or effect the other way; inactive = no such curve, though single readings can be large or run the other way. This is one part of the list.
% is set by controls: 0 for no effect and ±100 for the full control effect.

In this assay the target is Cytochrome P450 2C19 (Homo sapiens) (UniProt P33261). Kind of assay: Cytochrome panel assay with activity outcomes. The note with it: recombinant CYP, pro-luciferin dealkylation, luminescence, p450-cyp2c19; series mostly up to 57.1 µM.
Cytochrome P450 2C19 (Homo sapiens), sequence (P33261 whole entry, looked up): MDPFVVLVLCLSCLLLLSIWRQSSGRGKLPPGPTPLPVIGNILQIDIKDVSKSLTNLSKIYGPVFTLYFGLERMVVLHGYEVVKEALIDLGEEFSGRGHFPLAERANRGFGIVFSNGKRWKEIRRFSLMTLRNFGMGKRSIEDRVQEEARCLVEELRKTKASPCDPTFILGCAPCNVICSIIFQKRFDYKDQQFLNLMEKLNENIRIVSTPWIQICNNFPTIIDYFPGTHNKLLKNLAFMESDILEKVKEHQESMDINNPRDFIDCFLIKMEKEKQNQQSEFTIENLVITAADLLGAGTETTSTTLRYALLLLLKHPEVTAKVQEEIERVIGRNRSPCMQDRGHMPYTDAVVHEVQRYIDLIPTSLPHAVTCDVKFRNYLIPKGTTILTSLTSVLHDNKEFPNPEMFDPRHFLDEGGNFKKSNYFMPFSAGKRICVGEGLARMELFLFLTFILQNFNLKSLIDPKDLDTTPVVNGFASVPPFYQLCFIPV
For the compound `O=S(=O)(O)c1ccc(N=Nc2ccc3c(S(=O)(=O)O)cccc3c2O)c2ccccc12`, the activity, negative = inhibition is -37.1% [at 11.4 µM] (inactive).
With `Cn1c(=O)c2cc(S(=O)(=O)NCCC(=O)NCc3ccccc3Cl)ccc2n(C)c1=O`, the AC50 entry is “inactive”.
The same measure, in the same setting: as for `CCC[C@H]1C[C@H](C(=O)N[C@H]([C@@H]2O[C@H](SC)[C@@H](O)[C@H](O)[C@@H]2O)[C@H](C)O)N(C)C1`, the entry is “inactive”; as for `CCn1c(/C=C2/C(=O)N(C)c3ccccc32)nc2ccccc2c1=O`, 15.8 µM (active).
Still for that read-out and setting: as for `CCCCOc1cc(C[C@@H]2CNC(=O)N2)ccc1OC`, the entry is “inactive”; as for `COc1ccc2[nH]c(C(=O)c3ccccc3)cc2c1`, “inactive”; as for `Cc1nn(-c2ccccc2)c(Cl)c1/C=N/NC(=O)c1ccco1`, 15.8 µM (active).
For `NC(=O)c1ccc([N+](=O)[O-])cc1SCc1ccccc1`, the AC50 is 10 µM (active).
The same measure, in the same setting: as for `COc1ccccc1CN1CCCC2(CCN(C(=O)c3ccncc3)CC2)C1`, the entry is “inactive”.
Regarding `COc1ccc(NC(=O)N2CCC3(CC2)CCN(C(=O)c2ccco2)CC3)cc1`, the AC50 result was “inactive”.
Still for that read-out and setting: to `Cc1nc(S(=O)(=O)N(C)c2ccccc2)c(C#N)c(C)c1Cl` belongs 6.31 µM (active); to `COc1ccccc1CCn1c(=O)c(CCc2ccccc2)nc2cncnc21`, 3.16 µM (active).
The same measure, in the same setting: as for `CC(C)(C=O)Cc1cc(C(C)(C)C)c(O)c(C(C)(C)C)c1`, the entry is “inactive”.
On the same count and under the same terms, as for `Cc1cccc(CNc2ncnc3ccc(-c4ccoc4)cc23)c1`, the figure is 7.94 µM (active).
As to `CN1CCCN(C)C1c1cc([N+](=O)[O-])ccc1O`, the activity, negative = inhibition was -15% [at 11.4 µM] (inactive).
As for `O=C(c1ccco1)N(CCC(c1ccccc1)c1ccco1)Cc1ccco1` (stereo not given), the AC50 is 3.98 µM (active).
On the same count and under the same terms, as for `Cn1nnnc1SCC(=O)Nc1ccccc1[N+](=O)[O-]`, the entry is “inactive”; as for `CCOC(=O)C1(C(=O)O)NC(=O)CC1c1ccccc1` (stereo not given), “inactive”; as for `CCCC(=O)Nc1ccc(C(=O)NNC(=S)NC(=O)c2cccs2)cc1`, “inactive”.
For `C#CCCCO/N=C1/C[C@@H](O)[C@@H](O)[C@@H]2[C@@H]3C(=O)N(C4CCCCC4)C(=O)[C@H]3CC[C@@H]12`, the activity, negative = inhibition is -32.2% [at 11.4 µM] (inactive).
In the case of `N#Cc1ccc(CN2CC3(CCN(C(=O)c4cccc(F)c4)CC3)C2)cc1`, the AC50 is 2 µM (active).
Still for that read-out and setting: to `CCOC(=O)CN(C(=O)CCC(=O)Nc1cc(C)on1)C(C(=O)NC1CCCC1)c1cccnc1` (stereo not given) belongs 28.2 µM (active); to `COc1cc(=O)n(C)c2c(OC[C@@H](O)C(C)(C)O)cccc12`, “inactive”.
With `N=C(N)[C@H](N=Nc1ccccc1)C(N)=O`, the activity, negative = inhibition is -26.2% [at 11.4 µM] (inactive).
For the compound `O=C1CC(c2cccc(F)c2)SC(N(c2ccccc2)c2ccccc2)=N1` (stereo not given), the AC50 is 5.01 µM (active).
Still for that read-out and setting: as for `CSc1nnc(-c2sccc2OCc2ccccc2)n1C`, the figure is 17.8 µM (active); as for `CCN(CC)S(=O)(=O)c1cc(C(=O)Nc2ccncc2)ccc1Cl`, 0.01 µM (active); as for `Clc1ccc(CSc2nnc(-c3sccc3-n3cccc3)o2)cc1`, 1.12 µM (active).
Same read-out and setting: as for `COc1cccc(-c2cc(C(=O)Nc3cccc(O)c3)no2)c1`, the figure is 3.16 µM (active); as for `CCCCc1[nH]c(=O)c(C#N)c2c1CCCC2`, “inactive”; as for `CCCCCCc1c(C[C@H](N)C(=O)O)o[nH]c1=O`, “inactive”.
Same read-out and setting: to `CS(=O)(=O)Nc1cccc(-c2cncnc2Nc2ccc(F)cc2)c1` belongs “inactive”.
Regarding `C=CCOc1ccccc1OC[C@H](O)CNC(C)C`, the AC50 result was “inactive”.
Same read-out and setting: to `Cc1ccccc1NS(=O)(=O)c1cc(C(=O)Nc2cccc(N(C)S(C)(=O)=O)c2)ccc1C` belongs 3.55 µM (active); to `Cc1ccccc1-c1ccc2ncnc(-n3ccnc3)c2c1`, 2 µM (active); to `COc1cc(C(=O)OC(C)C(=O)Nc2ccc3c(c2)OCO3)ccc1OCc1c(C)noc1C` (stereo not given), 14.1 µM (active).
With `Cn1ncc(Cl)c1C(=O)Nc1cccnc1`, the AC50 entry is “inactive”.
On the same count and under the same terms, to `COc1ccc(-n2c(=O)c(-c3ccc(Cl)cc3)nc3cnc(N4CCNCC4)nc32)cc1` belongs “inactive”.
As for `O=[N+]([O-])c1cc(Cl)cc2c1nc(NCCO)c1ccccc12`, the activity, negative = inhibition is -34.6% [at 11.4 µM] (inactive).
`CC(C)=CCC/C(C)=C/CO/N=C1/C[C@@H](O)[C@@H](O)[C@@H]2[C@@H]3C(=O)N(C[C@@H]4CCCO4)C(=O)[C@H]3CC[C@@H]12`: the activity, negative = inhibition is 29.8% [at 11.4 µM] (inactive).
With `CC(C)CN=C(N)N=C(N)N`, the activity, negative = inhibition is -8.28% [at 11.4 µM] (inactive).
As for `CCN(CC)C[C@@H](O)c1ccc2ccc3ccccc3c2c1`, the activity, negative = inhibition is -3.19% [at 11.4 µM] (inactive).
On to `CC(C)C(=O)NC(=S)Nc1ccccc1C(=O)Nc1ccccc1`, for which the half-maximal activity concentration (AC50) was 15.8 µM (active).
On to `CCCCCCN(CCCCCC)C(=O)Cc1c(-c2ccc(F)cc2)[nH]c2ccccc12`, for which the AC50 was 3.98 µM (active).
Take `Cc1noc(C)c1C(=O)N1CCC[C@@]2(CCN(C(=O)Nc3ccccc3)C2)C1`: the AC50 result was “inactive”.
Same read-out and setting: to `NCc1ccccc1CC(=O)N[C@@H]1C(=O)N2C(C(=O)O)=C(CSc3nnnn3CC(=O)O)CS[C@@H]12` belongs “inactive”; to `Nc1nnnn1/N=C\c1ccc(Cl)c([N+](=O)[O-])c1`, 0.2 µM (active); to `N#CC(c1ccc(Cl)cc1)c1nc2ccccc2nc1C(F)(F)F` (stereo not given), 0.562 µM (active).
On the same count and under the same terms, to `Cc1ccc(S(=O)(=O)N2CCN(C(=O)c3ccccc3)C2C(C)C)cc1` (stereo not given) belongs 7.08 µM (active).
As to `Cn1cccc1C(=O)N1CCC2(CC1)CN(c1ccncc1)C2`, the AC50 was 1.26 µM (active).
Still for that read-out and setting: as for `COc1ccc(NC(=O)N2CCCC3(CCN(C(=O)c4cc(C(F)(F)F)cc(C(F)(F)F)c4)CC3)C2)cc1`, the entry is “inactive”.
As for `O=C(O)[C@@H]1CCCN1`, the activity, negative = inhibition is 19.4% [at 11.4 µM] (inactive).
With `CC(C)N=c1cc2n(-c3ccc(Cl)cc3)c3ccccc3nc-2cc1Nc1ccc(Cl)cc1`, the AC50 entry is “inactive”.
Same read-out and setting: to `COc1ccccc1CCn1c(=O)c(-c2cn(C)c3ccccc23)nc2cncnc21` belongs 0.316 µM (active); to `O=c1ccc2cc(O)c(O)cc2o1`, “inactive”.
Same read-out and setting: to `CCCN(CCC)C(=O)[C@@H](CCC(=O)O)NC(=O)c1ccccc1` belongs “inactive”.
Consider `COc1ccc(CNC(=O)CN(CC2CCCO2)C(=O)CNS(=O)(=O)c2ccccc2)cc1` (stereo not given), for which the concentration at half-maximal activity (AC50) was 14.1 µM (active).
Still for that read-out and setting: to `Cc1nc(NCc2ccco2)c2c3c(sc2n1)CCC3` belongs 10 µM (active); to `O=c1c(CCc2ccccc2)nc2cnc(Oc3cccc(Cl)c3)nc2n1C[C@H]1CCCO1`, 20 µM (active).
On the same count and under the same terms, to `Cc1cnc(C(=O)OCC(=O)NC(C)C)cn1` belongs “inactive”; to `COC(=O)CNC(=O)CN1C(=O)N(c2ccc(Cl)cc2)C(N(O)C(=O)Nc2ccc(Cl)cc2)C1(C)C` (stereo not given), 14.1 µM (active).
Same read-out and setting: as for `CCC(C)[C@H](NC(=O)NC1CCN(Cc2ccccc2)CC1)C(=O)OC` (stereo not given in full), the entry is “inactive”; as for `CCNc1ncc2ncc(=O)n(Cc3ccc(F)cc3)c2n1`, 15.8 µM (active).
Turning to `Cc1cccc(C(=O)Nc2nnc(-c3ccc(C(C)(C)C)cc3)s2)c1`, the AC50 result is “inactive”.
`CCOC(=O)CNC(=O)c1cccnc1`: the AC50 entry is “inactive”.
For the compound `Cc1ccccc1-c1nc(N2CCNCC2)c2ccccc2n1`, the AC50 result was “inactive”.
The same measure, in the same setting: as for `COc1ccc(-n2c(=O)cnc3cnc(N4CCNCC4)nc32)cc1`, the entry is “inactive”; as for `Cc1ccccc1NC(=O)CSc1nc(N2CCCCC2)nc(N2CCCCC2)n1`, 0.355 µM (active).
Same read-out and setting: as for `CC1(C)CC(NC(=O)c2ccc3c(c2)OCO3)CC(C)(C)N1`, the entry is “inactive”; as for `FC(F)(F)c1ccccc1-c1cncnc1NCc1cccnc1`, 2.51 µM (active); as for `CNc1nc(C)cc(C)c1S(=O)(=O)c1ccc(C)cc1`, 0.631 µM (active).
Turning to `CC(=O)c1cnc2c(C(=O)O)cnn2c1C`, the AC50 entry was “inactive”.
As for `COc1ccccc1-c1cc(NCc2cnc(C)cn2)ncn1`, the concentration at half-maximal activity (AC50) was 15.8 µM (active).
Still for that read-out and setting: to `COc1ccccc1-c1cc(NCc2ccccc2)ncn1` belongs 7.94 µM (active).
As to `CN1CCN(c2ncc3ncc(=O)n(Cc4cccs4)c3n2)CC1`, the AC50 entry is “inactive”.
The same measure, in the same setting: as for `CCOC(=O)c1sc(NC(=O)CSc2nc(C)cc(C)c2C#N)c(C#N)c1C`, the figure is 5.62 µM (active); as for `Cc1ccc(OC(=O)c2ccc(N3CCOCC3)c([N+](=O)[O-])c2)cc1`, 20 µM (active).
The same measure, in the same setting: as for `CSc1nc2cc(S(=O)(=O)N3CCCCC3)ccc2s1`, the figure is 1.26 µM (active).
`Cc1ccc(CNC(=O)CCNS(=O)(=O)c2ccc3c(c2)c(=O)n(C)c(=O)n3C)cc1`: the AC50 entry was “inactive”.
Still for that read-out and setting: as for `CC(C)N(CCNC(=O)C1CCC(=O)N1Cc1ccc(F)cc1)Cc1ccccc1` (stereo not given), the figure is 2.82 µM (active); as for `O=C(Nc1ccc(F)cc1)c1ccc(-n2ccnc2)nc1`, 0.0708 µM (active); as for `Cc1cccc(-n2nnc3cnn(C)c3c2=O)c1`, “inactive”.
Still for that read-out and setting: as for `CCc1nc(SCC(=O)NCCc2ccccc2)c2oc3ccccc3c2n1`, the figure is 0.562 µM (active).
On the same count and under the same terms, to `Cc1ccc(S(=O)(=O)NNc2ccccc2)cc1` belongs 2.82 µM (active); to `O=C(NCCNC[C@@H](O)COc1ccc(O)cc1)N1CCOCC1`, “inactive”.
On to `Cc1ccc(/C=C2\Sc3ccccc3C2=O)s1`, for which the concentration at half-maximal activity (AC50) was 1.26 µM (active).
For the compound `O=C(c1ccccc1)c1cc(F)c(N2CCOCC2)cc1Cl`, the half-maximal activity concentration (AC50) is 0.708 µM (active).
On the same count and under the same terms, as for `Cc1cc(Cc2cc(Cc3cc(C)cc(C(C)(C)C)c3O)c(C)cc2C)c(O)c(C(C)(C)C)c1`, the figure is 1 µM (active); as for `N#CCCn1c(=O)cnc2cnc(N3CCNCC3)nc21`, “inactive”; as for `O=c1c(-c2ccc(F)c(F)c2)nc2cncnc2n1Cc1ccccc1Cl`, 6.31 µM (active).
In the case of `[O-][N+]1(CC[N+]2([O-])CCCCC2)CCCCC1`, the activity, negative = inhibition was 25.1% [at 11.4 µM] (inactive).
For the compound `CC(=O)Nc1ccc(Cc2ccc3[nH]c(=O)cc(C)c3c2)cc1`, the activity, negative = inhibition is 3.04% [at 11.4 µM] (inactive).
Turning to `CCC(C)N1C(=O)S/C(=C/c2ccc(Sc3nc4ccccc4[nH]3)o2)C1=O` (stereo not given), the half-maximal activity concentration (AC50) was 1.12 µM (active).
Still for that read-out and setting: to `O=c1[nH]c(=O)n([C@@H]2C[C@H](O)[C@H](CO)O2)cc1I` belongs “inactive”.
On the same count and under the same terms, as for `O=C(COc1ccc(Cl)cc1Cl)N/N=C/CCc1ccccc1`, the figure is 2 µM (active).
